Measurements as given in PubChem BioAssay AID686979 (National Center for Advancing Translational Sciences (NCATS), 2013).
The campaign covered roughly 420,000 compounds. About 50,000 (12%) were called active. About 26% were inconclusive and are not listed. This is one part of a sample in which actives are shown more often than they occur. Calls follow the shape of the dose curve; as a rule, active = well fitted inhibition curve with a large enough effect; inconclusive = small, poorly fitted or top-dose-only effect; inactive = flat fitted curve, though single readings scatter.

assay: qHTS for Inhibitors of human tyrosyl-DNA phosphodiesterase 1 (TDP1): qHTS in cells in presence of CPT; settings: chicken DT40 Tdp1-/-;hTDP1 cells + 20 nM CPT, ATP luminescence, 48 h; series mostly up to 46.2 µM; activity change, negative = growth inhibition: at the top concentration; also: nearly all actives have a fitted effect of over 55% in size
Procedure, shortened: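 Chicken DT40 Tdp1-/- cells complemented with human TDP1, 400 cells/well, exposed to compounds plus 20 nM camptothecin for at least 48 h at 37 C; viability read as ATP content by CellTiter-Glo luminescence.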
% is scaled to controls: 0 for no effect and ±100 for the full control effect; potency is read from the fitted curve at half-maximal effect.

Which “activity change, negative = growth inhibition” value does the source give for CC(=O)N1c2ccc(S(=O)(=O)N3CCC(C(=O)NC4CCCC(C)C4C)CC3)cc2CC1C (stereo not given) here?
The value was -25.8% (inactive).

For COCCCNC(=O)CCc1nc2cccnc2n1Cc1ccc(OC)cc1, which “activity change, negative = growth inhibition” value is on record?
The value was -3.73% (inactive).

With Cc1oc(C(N)=O)cc1COc1ccc(C(N)=O)cc1 as the compound, how does the “activity change, negative = growth inhibition” value read?
Its value is 20.8% (inactive).

With O=S(=O)(c1ccccc1)c1nc(Cc2ccccc2)oc1N1CCOCC1 as the compound, how does the “activity change, negative = growth inhibition” value read?
Its value is 1.8% (inactive).

With COc1cc(/C=N/NC(=S)Nc2cccnc2)cc(OC)c1O as the compound, how does the “activity change, negative = growth inhibition” value read?
Its value is 0.37% (inactive).

For CCCCN1C(=O)C(=O)N(CC(=O)Nc2cccc(C(C)=O)c2)C1=O, which “activity change, negative = growth inhibition” value is on record?
Its value is 4.23% (inactive).

For CCCCCc1ccc(-c2ccc(C(=O)O)cc2)nc1, which “activity change, negative = growth inhibition” value is on record?
The value was -17.7% (inactive).

With Cc1cc(NC(=O)COc2ccccc2C#N)no1 as the compound, how does the “activity change, negative = growth inhibition” value read?
Its value is -26.9% (inactive).

For O=C(CN1CCN(S(=O)(=O)c2ccc(F)cc2)CC1)NC1CC1, which “activity change, negative = growth inhibition” value is on record?
The value was -0.247% (inactive).

With NC(=O)C1(Nc2ccc(-c3ccccc3)cc2)CCCC1 as the compound, how does the “activity change, negative = growth inhibition” value read?
Its value is -22% (inactive).

For CC(=O)c1cnc(SCC(=O)O)nc1C, which “activity change, negative = growth inhibition” value is on record?
Its value is 5.08% (inactive).

For CN(CC(=O)Nc1ccc(C(N)=O)cc1)S(=O)(=O)c1ccc2c(c1)OCCO2, which “activity change, negative = growth inhibition” value is on record?
The value was -20.2% (inactive).

With CCN(CCCNC(=O)c1cc(Nc2ccc(OC)cc2)nc2ccccc12)c1cccc(C)c1 as the compound, how does the Potency read?
Its Potency is 20.6 µM (active).

For Cc1ccc(C)c(Nc2nnc(-c3ccc(C)c(S(=O)(=O)N4CCCCC4)c3)c3ccccc23)c1, which Potency is on record?
Its Potency is 4.11 µM (active).

With COc1ccccc1N(CC(=O)NC1CCCC1)C(=O)C1(C)CC(=O)N=C2C=CC(C)=CN21 (stereo not given) as the compound, how does the “activity change, negative = growth inhibition” value read?
The value was 0.362% (inactive).

Which “activity change, negative = growth inhibition” value does the source give for O=C(OCc1ccccc1)c1ccc(O)cc1 here?
Its value is -30.5% (inactive).

Which “activity change, negative = growth inhibition” value does the source give for CO/N=C/c1cn(-c2ccc(Cl)cc2)nn1 here?
Its value is -1.57% (inactive).

With COc1cccc(OCCn2c(-c3ccc(Br)cc3)nc3ccccc3c2=O)c1 as the compound, how does the “activity change, negative = growth inhibition” value read?
The value was -9.2% (inactive).

For COc1ccccc1OCCOc1ccc(/C=N/n2cnnc2)cc1, which “activity change, negative = growth inhibition” value is on record?
The value was -3.17% (inactive).

For CN1C(=O)/C(=C\c2cc(Br)cs2)c2ccccc21, which “activity change, negative = growth inhibition” value is on record?
Its value is -29.3% (inactive).

Which Potency does the source give for CC(C)(C)c1ccc(C(=O)NCC(c2ccc(Cl)cc2)N2CCOCC2)cc1 (stereo not given) here?
Its Potency is 23.1 µM (active).

For CCCCN(C(=O)/C=C/c1ccco1)c1c(N)n(CC(C)C)c(=O)[nH]c1=O, which “activity change, negative = growth inhibition” value is on record?
Its value is 6.51% (inactive).

For CCOc1cc2ccccc2cc1C(=O)Nc1ccccn1, which “activity change, negative = growth inhibition” value is on record?
The value was 0.36% (inactive).

For O=C(CN(C(=O)c1csnn1)c1ccc(Br)cc1)NC1CCCC1, which “activity change, negative = growth inhibition” value is on record?
The value was 3.35% (inactive).

Which “activity change, negative = growth inhibition” value does the source give for O=C(NC(=S)Nc1cc(C(F)(F)F)ccc1N1CCOCC1)c1ccc(-c2cccc(Cl)c2)o1 here?
Its value is -17.4% (inactive).

With O=C(N/N=C/c1ccc(Br)o1)c1cncc(Br)c1 as the compound, how does the “activity change, negative = growth inhibition” value read?
Its value is -1.47% (inactive).

Which “activity change, negative = growth inhibition” value does the source give for Cc1ccc(C(=O)Nc2nc3ccc(Cl)cc3s2)o1 here?
Its value is -6.67% (inactive).

Which “activity change, negative = growth inhibition” value does the source give for C#CC(CCN1CCCCC1)(OC)c1ccccc1 (stereo not given) here?
Its value is 4.82% (inactive).

For O=C(c1cc2ccccc2s1)N1CCN(c2ccccn2)CC1, which “activity change, negative = growth inhibition” value is on record?
The value was -10.5% (inactive).

For O=c1c2ccccc2ncn1CCCCOc1ccccc1F, which “activity change, negative = growth inhibition” value is on record?
The value was -27.2% (inactive).

For CN(C(=O)C1CCN(c2ncnc3c2nc2n3CCCCC2)CC1)C1CCCCC1, which Potency is on record?
Its Potency is 20.6 µM (active).

Which Potency does the source give for Cc1cccc(OCCC(=O)Nc2ccccc2C(N)=O)c1 here?
Its Potency is 9.2 µM (active).

With CCN(CC(=O)NC1CCS(=O)(=O)C1)c1nc(-c2cccnc2)nc2ccccc12 (stereo not given) as the compound, how does the “activity change, negative = growth inhibition” value read?
The value was 4.18% (inactive).

Which “activity change, negative = growth inhibition” value does the source give for CCCN=C1N(C)C[C@@H]2[C@@H]3C(=O)N(Cc4ccccc4)C(=O)[C@@H]3[C@](C)(C(=O)OC)N12 here?
Its value is 17.2% (inactive).

With Cc1ccc(C)n1NC(=O)c1ccc([N+](=O)[O-])cc1 as the compound, how does the “activity change, negative = growth inhibition” value read?
The value was 14.1% (inactive).

Which “activity change, negative = growth inhibition” value does the source give for CCOC(=O)C1(CCOC)CCN(Cc2ccc(C(=O)OC)cc2)CC1 here?
Its value is 5.25% (inactive).

For CCN(C[C@H]1N[C@@](CC)(C(=O)OC)[C@H]2C(=O)N(C)C(=O)[C@@H]12)C(=O)Nc1ccc(F)cc1, which “activity change, negative = growth inhibition” value is on record?
Its value is 1.04% (inactive).

Which “activity change, negative = growth inhibition” value does the source give for CCOc1ccc(N/C(N)=N/c2nc(C)c(C)c(=O)[nH]2)cc1 here?
Its value is -2.74% (inactive).

For Oc1ccc(/C=N/Nc2ccc(C(F)(F)F)cn2)cc1O, which Potency is on record?
Its Potency is 2.91 µM (active).

With COCc1c(C(=O)OCC(=O)Nc2ccc(OC(F)F)cc2)oc2ccccc12 as the compound, how does the “activity change, negative = growth inhibition” value read?
Its value is -15.4% (inactive).

With COCCNC(=O)C(c1ccc(C)o1)N(Cc1cccs1)C(=O)c1snc(C(N)=O)c1N (stereo not given) as the compound, how does the “activity change, negative = growth inhibition” value read?
The value was -20.2% (inactive).

With COc1cc(OC)cc(C(=O)NCC(=O)OCc2csc(-c3ccccc3)n2)c1 as the compound, how does the Potency read?
The Potency was 16.4 µM (active).

With Cc1cc(NC(=O)CSC2=NS(=O)(=O)c3cc(Cl)ccc3N2)no1 as the compound, how does the “activity change, negative = growth inhibition” value read?
The value was 18.3% (inactive).

For O=C(Nc1ccc(-c2csc(Nc3cccc(C(F)(F)F)c3)n2)cc1)c1cccc(C(F)(F)F)c1, which Potency is on record?
Its Potency is 9.2 µM (active).

Which “activity change, negative = growth inhibition” value does the source give for Cc1ccc(-c2noc(CSc3nnc(-c4cccs4)n3C)n2)cc1 here?
Its value is -25.9% (inactive).

With CC(=NNC(=O)c1ccc2nc[nH]c2c1)c1ccc(Br)cc1 as the compound, how does the “activity change, negative = growth inhibition” value read?
Its value is -16.2% (inactive).

For CCNC(=O)C1CCCN(C(=O)c2cc(F)ccc2C)CC1 (stereo not given), which “activity change, negative = growth inhibition” value is on record?
Its value is -17.5% (inactive).

With Cc1cccc(C)c1NC(=O)c1ccc(CN2CCc3ccccc3C2)cc1 as the compound, how does the Potency read?
The Potency was 20.6 µM (active).

For O=C(Nc1ccccc1C(=O)O)c1ccc(N2C(=O)C3CC=CCC3C2=O)cc1 (stereo not given), which “activity change, negative = growth inhibition” value is on record?
The value was 6.38% (inactive).

Which “activity change, negative = growth inhibition” value does the source give for Cn1cccc1C(=O)OCC(=O)NCCc1ccccc1 here?
The value was 6.72% (inactive).

With COc1ccc(C)cc1S(=O)(=O)N1CCN(S(=O)(=O)c2cc(C(=O)O)ccc2C)CC1 as the compound, how does the “activity change, negative = growth inhibition” value read?
Its value is -0.611% (inactive).

For O=C(COc1ccc(Cl)cc1)NCCC1=CCCCC1, which “activity change, negative = growth inhibition” value is on record?
Its value is -14.4% (inactive).

With CCOC(=O)N1CCC(NC(=O)Cn2cc3c(n2)CCCCC3)CC1 as the compound, how does the “activity change, negative = growth inhibition” value read?
Its value is -15.7% (inactive).

Which “activity change, negative = growth inhibition” value does the source give for COc1ccc(NC(=O)C(=O)NCC(=O)Nc2cccc(C(F)(F)F)c2)cc1 here?
The value was 15.1% (inactive).

With Cc1ccc(C)c(C(C)NC(=O)C2CCCO2)c1 (stereo not given) as the compound, how does the “activity change, negative = growth inhibition” value read?
The value was -22.5% (inactive).
